Screens deposited in PubChem by several laboratories.
In the library only some 4.3% were active in any assay of this set; here they are far more common.
FAS TE block: FAS thioesterase (human) inhibition; recombinant FAS-TE, OMFH fluorogenic substrate, fluorescence endpoint; P49327; AID 602261; inhibition, % at 15 µM; hit rate 0.67% among 360,000;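 active = compounds whose normalised, plate-corrected inhibition of enzyme fluorescence in the single-dose primary screen is 50% or more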;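 also: 0% = DMSO with enzyme and 100% = substrate without enzyme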
Target sequence (P49327 whole entry, looked up): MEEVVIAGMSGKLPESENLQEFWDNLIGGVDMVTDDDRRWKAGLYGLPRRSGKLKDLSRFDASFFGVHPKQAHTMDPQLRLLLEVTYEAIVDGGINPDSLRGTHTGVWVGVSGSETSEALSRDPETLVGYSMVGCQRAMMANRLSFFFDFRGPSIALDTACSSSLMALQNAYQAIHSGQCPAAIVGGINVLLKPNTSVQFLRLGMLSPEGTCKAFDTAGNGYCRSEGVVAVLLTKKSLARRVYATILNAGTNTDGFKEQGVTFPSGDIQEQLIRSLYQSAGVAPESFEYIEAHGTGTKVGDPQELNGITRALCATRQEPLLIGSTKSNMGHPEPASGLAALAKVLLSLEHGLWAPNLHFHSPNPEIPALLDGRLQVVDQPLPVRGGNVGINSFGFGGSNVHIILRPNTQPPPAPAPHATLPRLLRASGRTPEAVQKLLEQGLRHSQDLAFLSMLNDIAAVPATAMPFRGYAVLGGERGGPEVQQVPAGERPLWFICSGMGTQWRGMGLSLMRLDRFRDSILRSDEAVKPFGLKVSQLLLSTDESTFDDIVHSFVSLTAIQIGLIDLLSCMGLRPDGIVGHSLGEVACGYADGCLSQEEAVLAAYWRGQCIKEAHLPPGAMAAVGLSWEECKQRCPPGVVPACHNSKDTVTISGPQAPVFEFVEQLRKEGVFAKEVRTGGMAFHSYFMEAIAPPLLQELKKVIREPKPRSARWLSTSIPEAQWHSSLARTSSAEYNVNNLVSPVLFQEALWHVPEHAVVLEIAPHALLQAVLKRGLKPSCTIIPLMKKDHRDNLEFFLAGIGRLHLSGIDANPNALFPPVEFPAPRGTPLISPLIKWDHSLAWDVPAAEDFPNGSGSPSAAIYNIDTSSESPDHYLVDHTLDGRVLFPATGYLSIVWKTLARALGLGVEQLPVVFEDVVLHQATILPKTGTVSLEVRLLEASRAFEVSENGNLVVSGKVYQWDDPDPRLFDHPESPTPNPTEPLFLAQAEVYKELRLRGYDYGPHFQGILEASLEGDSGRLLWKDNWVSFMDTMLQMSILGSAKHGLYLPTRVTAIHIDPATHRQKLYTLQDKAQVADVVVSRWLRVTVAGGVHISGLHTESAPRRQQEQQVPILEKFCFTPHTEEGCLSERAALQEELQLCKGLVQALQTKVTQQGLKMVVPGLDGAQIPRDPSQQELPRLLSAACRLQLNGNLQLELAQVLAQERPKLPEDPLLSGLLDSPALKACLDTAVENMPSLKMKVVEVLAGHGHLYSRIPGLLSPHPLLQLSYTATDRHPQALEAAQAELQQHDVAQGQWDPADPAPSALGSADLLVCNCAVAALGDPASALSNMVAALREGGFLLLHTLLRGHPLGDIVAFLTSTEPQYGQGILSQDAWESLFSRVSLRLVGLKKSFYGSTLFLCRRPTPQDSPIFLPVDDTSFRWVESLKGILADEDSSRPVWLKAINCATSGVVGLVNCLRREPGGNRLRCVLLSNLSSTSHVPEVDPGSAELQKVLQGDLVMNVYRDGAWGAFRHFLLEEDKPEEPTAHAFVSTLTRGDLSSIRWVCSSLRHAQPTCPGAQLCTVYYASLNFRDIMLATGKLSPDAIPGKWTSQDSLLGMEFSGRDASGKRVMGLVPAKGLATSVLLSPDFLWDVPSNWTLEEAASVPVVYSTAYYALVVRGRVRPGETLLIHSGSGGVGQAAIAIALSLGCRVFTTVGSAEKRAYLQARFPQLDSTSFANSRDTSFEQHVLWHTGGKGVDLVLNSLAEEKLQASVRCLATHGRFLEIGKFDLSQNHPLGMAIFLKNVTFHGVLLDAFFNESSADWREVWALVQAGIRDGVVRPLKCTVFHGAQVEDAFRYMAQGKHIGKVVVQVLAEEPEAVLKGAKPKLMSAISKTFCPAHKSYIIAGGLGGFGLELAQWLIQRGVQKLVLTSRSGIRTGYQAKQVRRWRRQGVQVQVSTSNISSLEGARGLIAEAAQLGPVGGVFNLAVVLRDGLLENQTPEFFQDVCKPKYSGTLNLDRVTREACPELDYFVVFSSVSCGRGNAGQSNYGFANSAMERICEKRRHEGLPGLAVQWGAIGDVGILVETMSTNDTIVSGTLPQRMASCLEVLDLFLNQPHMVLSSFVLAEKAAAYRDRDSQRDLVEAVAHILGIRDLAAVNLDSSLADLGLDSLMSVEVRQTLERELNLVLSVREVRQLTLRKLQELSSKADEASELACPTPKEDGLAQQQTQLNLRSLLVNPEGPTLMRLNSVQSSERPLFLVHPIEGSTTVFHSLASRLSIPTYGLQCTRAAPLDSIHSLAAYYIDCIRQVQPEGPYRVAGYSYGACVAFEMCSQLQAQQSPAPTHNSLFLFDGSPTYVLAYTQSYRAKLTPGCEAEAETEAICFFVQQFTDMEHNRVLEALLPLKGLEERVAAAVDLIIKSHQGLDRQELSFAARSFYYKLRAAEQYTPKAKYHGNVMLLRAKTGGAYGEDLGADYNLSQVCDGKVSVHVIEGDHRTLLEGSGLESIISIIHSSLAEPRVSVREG
NadD block: NadD (S. aureus) enzyme inhibition. purified NadD enzyme, colorimetric absorbance read-out. inhibition, % at 20 µM. hit rate 0.78% among 360,000. AID 602399; in the data active = inhibition above about 26%
rCAG binder: molecules binding r(CAG) RNA repeats; r(CAG) RNA repeat, TO-PRO-1 dye displacement fluorescence; inhibition, % at 3 µM; hit rate 1.3% among 370,000;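 active = inhibition above the plate cutoff, the mean of all test compounds on that plate plus 3 SD, cut at about 35% in these data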;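 also: 0% = DMSO alone and 100% = 100 µM mitoxantrone as full dye displacement; higher means more dye released from RNA so lower well fluorescence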
GRIN3A LBD mod: modulators (binders) of human NR3A ligand-binding domain; hit rate 2.5% among 340,000; Tm shift relative to glycine control, % at 25 µM; AID 1259313; NR3A LBD differential scanning fluorimetry, Tm shift; 0% = protein alone, 100% = glycine-bound protein;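 active = melting temperature shift of at least 10% of the positive control shift, at one fixed dose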
* = called active by the depositor; . = not tested or not shown.

SMILES	FAS TE block	NadD block	rCAG binder	GRIN3A LBD mod
C#CCOCCOCCOCCNc1nc(N2CCN(C(=O)CCCCCCCCCCNC(=O)[C@@H](CCSC)n3cc(CCO)nn3)CC2)nc(N2CCN(C(=O)CCCCCCCCCCNC(=O)[C@@H]([C@H](C)O)n3cc(C)nn3)CC2)n1	-11	9	17	0
Cc1ccc(/C=C2/SC(=S)N(CCCC(=O)Nc3cc([N+](=O)[O-])ccc3O)C2=O)cc1	5	51*	1	1
O/C(=C\c1ccc2ccccc2n1)c1ccc(O)cc1O	-5	2	12	35*
CNC(=S)N/N=C/c1ccc(-c2cccc(C(=O)O)c2)o1	-4	-5	4	-1
O=C(NCc1ccccc1)OCCN1C(=O)CCC12CCC(c1ccccc1)CC2 (centres undefined)	.	.	0	.
COc1ccc(CSc2nnc(SCC(=O)Nc3ccc(S(N)(=O)=O)cc3)s2)cc1	.	.	14	.
O=C(O)c1cccc2cccc(-c3c4ccc(=O)c(O)c-4oc4c(O)c(O)ccc34)c12	19	83*	92*	-10
COc1cc(/C=C(\C#N)c2nc3ccc(C)cc3[nH]2)cc([N+](=O)[O-])c1O	6	19	63*	3
O=C(COc1ccc(Nc2ccccc2)cc1)Nc1ccncc1	1	11	2	5
CCNC(=O)c1ccc(CSc2nc3ccccc3s2)cc1	4	0	-1	33*
Cc1ccc(S(=O)(=O)Nc2ccc(Cl)cc2)cc1NC(=O)c1cc2c(s1)CCCC2	32	24	19	12*
Nc1cc(=O)[nH]c(SCC(=O)Nc2cc(S(=O)(=O)N3CCCCCC3)ccc2Cl)n1	-12	10	15	-2
Cc1ccc(S(=O)(=O)CCC(=O)OCC(=O)NCCc2ccccc2)cc1	-5	-3	-2	15*
O=C1N(CCCO)CCC12CCC(c1ccccc1)CC2 (centres undefined)	.	.	-1	.
Cc1ccc(NC(=O)Nc2cccs2)cc1	-4	2	8	11*
CCC(CC)c1nnc(NC(=O)c2c(C)nn(Cc3ccccc3Cl)c2C)s1	2	-4	-9	16*
CCOc1ccc(-n2c(SCc3ccc(C#N)cc3)nnc2-c2ccco2)cc1	.	.	7	.
CCCCOCCCNC(=O)C[C@H]1C[C@@]2(C(=O)OC)C(=C[C@H](C3CCCC3)O[C@@H]2C)N(Cc2ccco2)C1=O	.	.	6	.
Cc1ccc(SCc2c(C(=O)N/N=C/c3ccco3)nnn2-c2nonc2N)cc1	-8	-7	6	.
Cc1ccc(NS(=O)(=O)c2ccc(N3CCN(c4ccc(O)cc4)CC3)c([N+](=O)[O-])c2)c(C)c1	9	19	17	17*
C=CCOc1cccc(C(=O)N2CCC(CCC(=O)NC3CC3)CC2)c1	-4	-5	-4	16*
O=C(Nc1cccc(Cl)c1)Nc1cccc(C(=O)O)c1	-5	-7	2	-11
C[C@@H]1CN([C@@H](C)CO)C(=O)CCCn2cc(nn2)CO[C@H]1CN(C)C(=O)Nc1ccc2c(c1)OCO2	.	.	-1	.
CC(=O)Nc1ccc2nc(-c3ccc(Br)o3)[nH]c2c1	-1	-7	1	8
Cc1ccc(/C=N/NC(=O)c2nnn(-c3nonc3N)c2CSc2ccccc2)cc1	-2	3	4	40*
SMILES	FAS TE block	NadD block	rCAG binder	GRIN3A LBD mod
CC(=O)Nc1ccc(NC(=O)c2cc(=O)c3ccc(C)cc3o2)cc1	-4	-5	1	-2
Fc1cc2[nH]c(=S)[nH]c2cc1Cl	0	-1	-1	32*
CCN(CC)C(=O)Cn1cc(S(=O)(=O)CC(=O)NCCc2ccccc2)c2ccccc21	-2	0	-8	15*
CC(C)C[C@@H](CN1CCCC1CN1C(=S)NC[C@@H]1Cc1ccc(O)cc1)N1C[C@H](Cc2ccccc2)N(CC2CCCCCC2)C1=S (some centres undefined)	-144	23	7	12*
N#Cc1ccc(/C=C2\CC3(OC(=O)c4cccc(F)c4)CCCN2C3)cc1 (centres undefined)	.	.	-2	.
CCOC(=O)c1ccc(NC2=CC(=O)C(=O)c3ccccc32)cc1	8	47*	27	-1
O=C(OCCN1CCCC12CCC(c1ccccc1)CC2)c1ccccc1 (centres undefined)	.	.	1	.
Cc1cc(NC(=O)Nc2cccc(Cl)c2)n(-c2ccccn2)n1	27	-3	5	33*
Cc1[nH]c2ccccc2c1/C=C(\C#N)C(=O)NCc1ccccc1	0	3	9	-9
S=C(NCCc1ccccc1)Nc1ccc(Cl)cc1	11	-3	1	27*
CN1CCCN(C(=O)CN2C(=O)CC(C)(C)S(=O)(=O)c3ccccc32)CC1	.	.	3	.
Cc1ccc(-c2nn(Cc3ccccc3)cc2/C=C/C(=O)O)cc1	-2	-2	3	-1
CCN(CC)c1ccc(C(=C2C=CC(=[N+](CC)CC)C=C2)c2ccccc2)cc1	82*	1	12	-88
C/C(=N\NC(=O)CCc1c[nH]c2ccccc12)c1ccc([N+](=O)[O-])cc1	10	-5	3	22*
CCCCC(=O)Nc1c(C)cc(C)cc1Cl	-6	-6	0	14*
CC1CCN(S(=O)(=O)c2cccc(C(=O)Nc3nncs3)c2)CC1	-4	-3	7	17*
C[C@@H]1CN([C@@H](C)CO)C(=O)c2cc(Br)cnc2O[C@@H]1CN(C)C(=O)c1ccc(F)cc1	.	.	0	.
COc1cccc(C(=O)Nc2ccc3[nH]ncc3c2)c1	-22	-3	10	3
C=CCn1c(N)c(C(=O)OCCC)c2nc3ccccc3nc21	1	7	-2	-3
CCOC(=O)c1sc(-c2ccc(F)cc2)cc1NC(=O)Nc1ccccc1OC	35	-5	2	3
CCOc1cccc(C(=O)Nc2ccc3[nH]ncc3c2)c1	-5	-4	5	15*
CCN(CC)CCNC(Cc1ccccc1)c1cccc(OC)c1 (centres undefined)	-4	-6	4	13*
CCCCCCn1c(O)c(/C=C2\C=NN=C2c2ccccc2)sc1=S	-28	-6	6	35*
COc1cc(/C=N/NC(=O)COc2ccc(Cl)cc2)ccc1OS(=O)(=O)c1ccc(C)cc1	29	10	16	12*
C[C@@H]1ON(C)[C@H]2C[C@H]3c4cc(N5CCCCC5)ccc4CCN3C[C@@H]12	.	.	1	.
SMILES	FAS TE block	NadD block	rCAG binder	GRIN3A LBD mod
COc1cccc(/C=N/Nc2c(Cl)cncc2Cl)c1O	7	-2	2	35*
COc1ccc(CNC(=O)C2CCN(S(=O)(=O)c3ccc4nc5c(c(C(=O)O)c4c3)CC(C)CC5)CC2)cc1 (centres undefined)	-7	4	33	-3
CN(CC(=O)N1CCc2ccccc21)S(=O)(=O)c1ccc(Br)s1	21	-4	-2	15*
O=C1NC(c2ccccc2)(C(F)(F)F)C(=O)N1Cc1cccnc1 (centres undefined)	-9	-2	-2	20*
CCOc1ccc(-c2c(C(=O)N/N=C/c3ccc(Cl)cc3)nnn2-c2nonc2N)cc1	16	11	10	13*
COc1cccc(NC(=O)Nc2cc(C(=O)O)ccc2C)c1	1	3	6	-3
CC(C)(C)C(=O)NC(=S)Nc1ccccc1N1CCCC1	16	-2	-5	-4
